The values below come from PubChem BioAssay (NCATS).

The target of assay [1] is Protein phosphatase 1D (Homo sapiens) (UniProt O15297). Description: RapidFire Mass Spectrometry qHTS Assay for Modulators of WT P53-Induced Phosphatase 1 (WIP1) (AID 1347424).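 Also: amount of dephosphorylated VEPPL-S-QETFS peptide product formed by WIP1; series mostly up to about 63 µM.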 In short, it runs like this:
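10 nM WIP1 preincubated with compounds 1 hr at room temperature in pH 7.5 Tris buffer with 30 mM MgCl2, 1 mM TCEP; 2 uM VEPPL-pS-QETFS phosphopeptide for 5 min, formic acid quench; dephosphorylated product quantified by RapidFire MS against labelled standard.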
(In qHTS, concentration-response curves come from the screen itself.)

The target is the same in assay [2]. Description: Rhodamine-PBP qHTS Assay for Modulators of WT P53-Induced Phosphatase 1 (WIP1) (AID 1347425). An outline of the steps:
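The read-out is the change in Rhodamine-PBP fluorescence (f1 - f0, ex 525/em 598 nm) as Pi is released, read each minute for 11 min. Final reaction: 5 nM WIP1, 10 uM phosphopeptide VEPPL-pS-QETFS, 10 uM Rh-PBP, 50 mM Tris-HCl pH 7.5, 30 mM MgCl2. Compound was preincubated with enzyme for 1 hour at room temperature.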

A short description of assay [3]: Primary qHTS for inhibitors of SARS-S pseudo-typed particle cell entry (AID 1479145; calls by dose curve; also: nearly all actives have a fitted effect of over 45% in size; also: potency is read from the fitted curve at half-maximal effect).
Assay [4] in a line: Primary qHTS for Huh7 cytotoxicity: counterscreen for inhibitors of MERS-S pseudotyped particle cell entry (AID 1479147; calls by dose curve; also: potency is read from the fitted curve at half-maximal effect).
Assay [5] can be described thus: Primary qHTS for inhibitors of MERS-S pseudo-typed particle cell entry (AID 1479149; calls by dose curve; also: nearly all actives have a fitted effect of over 60% in size).
Assay [6] in a line: Primary qHTS for Vero E6 cytotoxicity: counterscreen for inhibitors of SARS-S pseudo-typed particle cell entry (AID 1479150; calls by dose curve; also: potency is read from the fitted curve at half-maximal effect).
Assay [7] is described as follows: Primary qHTS for inhibitors of La Crosse Virus (LACV) - induced cell death in SH-SY5Y cells (AID 1508616).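 Also: top concentration of the series differs between compounds; higher means more rescue of cells from virus-induced death.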 An outline of the steps: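 Readout was luminescence from ATPLite 1step added after a 6-day LACV infection (0.01 MOI) of SH-SY5Y cells that had received pin-transferred compound 24 hr after seeding.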
Assay [8] has as its target Calcium and integrin-binding protein 1 (Homo sapiens) (UniProt Q99828). Description: Primary qHTS for Identification of Calcium Integrin Binding Protein 1 (CIB1) Competitor (AID 1508620). Also: potency is read from the fitted curve at half-maximal effect. An outline of the steps: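 Fluorescence polarization competition: GST-tagged CIB1 (1 uM final) preincubated with compound 15 min at room temperature, then FITC-labelled alphaIIb peptide (100 nM final) added. After 15 min at room temperature, polarization read at Ex 480/Em 540.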

The nature of assay [9]: A High-Content qHTS Against Drug Library for the Identification of Small Molecules that Inhibit DYT1 Early Onset Primary Dystonia-Associated Cell Pathology (AID 1645839; calls by dose curve; also: series mostly up to about 46 µM). An outline of the steps: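 Flp-In T-REx 293 cells with tetracycline-inducible EGFP-delE hTOR1A (WT EGFP-hTOR1A as reference), 800 cells/well; compound added with tetracycline, 48 h at 37 C. Fixed, permeabilized cells imaged; %pathology (punctate TorsinA) primary, cell count counterscreen.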

Assay [10] can be described thus: Counterscreen qHTS for small molecule stabilizers of the endoplasmic reticulum resident proteome: GLuc-NoTag assay (AID 1508627).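 Also: SH-SY5Y cells given compound then 100 nM thapsigargin to empty ER calcium; series mostly up to about 76 µM.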 In short, it runs like this: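 SH-SY5Y cells stably expressing constitutively secreted GLuc without SERCaMP tag, exposed to compound for 19 hr, then to 100 nM thapsigargin for 4 hr at 37C. Medium luciferase was read by coelenterazine luminescence without lysis.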
(A counterscreen serves to expose hits that act by an unwanted route or on another target.)

The nature of assay [11]: Confirmatory qHTS for small molecule stabilizers of the endoplasmic reticulum resident proteome: Secreted ER Calcium Modulated Protein (SERCaMP) assay (AID 1508628).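 Also: SH-SY5Y cells given compound 16 h then thapsigargin 100 nM for 4 h; series mostly up to about 76 µM; nearly all actives have a fitted effect of over 40% in size.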 In short, it runs like this:
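We seeded SH-SY5Y-GLuc-SERCaMP cells, added compounds (three concentrations in the primary run, eleven up to 76.6 uM in confirmation), incubated 16 h, depleted ER calcium with thapsigargin, and read luciferase 4 h later.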

In assay [12] the target is Cytochrome P450 2D6 (Homo sapiens) (UniProt P10635). Description: Cytochrome P450 family 2 subfamily D member 6 (CYP2D6) small molecule antagonists: luciferase biochemical (cell-free) qHTS assay (AID 1645840; active = well fitted curve in the direction sought with a large enough effect in the repeat runs; an effect the other way counts as inactive or inconclusive; also: nearly all actives have a fitted effect of over 55% in size; also: potency is read from the fitted curve at half-maximal effect). An outline of the steps: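 P450-Glo luminescent screen: recombinant CYP2D6 enzyme–proluciferin substrate mix preincubated with compound 10 min at room temperature, then NADPH regeneration added for 1 h at room temperature. Detection reagent added for 20 min; luciferin light read as relative luminescence units.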
Cytochrome P450 2D6 (Homo sapiens), sequence (P10635 whole entry, looked up): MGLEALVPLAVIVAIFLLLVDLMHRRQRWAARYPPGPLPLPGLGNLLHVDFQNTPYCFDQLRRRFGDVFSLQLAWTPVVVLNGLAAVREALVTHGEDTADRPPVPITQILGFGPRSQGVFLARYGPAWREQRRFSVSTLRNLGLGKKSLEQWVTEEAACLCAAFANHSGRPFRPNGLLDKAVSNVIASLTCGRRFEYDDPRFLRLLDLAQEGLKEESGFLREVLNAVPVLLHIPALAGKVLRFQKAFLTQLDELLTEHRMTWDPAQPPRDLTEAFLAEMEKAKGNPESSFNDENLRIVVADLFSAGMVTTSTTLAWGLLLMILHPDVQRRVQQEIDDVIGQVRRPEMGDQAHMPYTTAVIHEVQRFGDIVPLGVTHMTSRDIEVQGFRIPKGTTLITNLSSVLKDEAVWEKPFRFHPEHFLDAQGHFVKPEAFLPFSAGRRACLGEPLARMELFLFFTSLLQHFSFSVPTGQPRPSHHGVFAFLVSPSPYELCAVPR

Assay [13] can be described thus: Primary qHTS for small molecule stabilizers of the endoplasmic reticulum resident proteome: Secreted ER Calcium Modulated Protein (SERCaMP) assay (AID 1508630). In short, it runs like this:
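GLuc-SERCaMP-expressing SH-SY5Y cells, pretreated 16 h with compound, are challenged with thapsigargin to empty ER calcium stores; after 4 h, coelenterazine is added directly to the medium and luminescence is imaged.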

Assay [14] in a line: Validation qHTS assay for inhibitors of Activation Induced Cytidine Deaminase (AID): UDG Counterscreen signal (AID 1347427). An outline of the steps: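 Counterscreen read of UDG activity (2 U/mL, 4/3x) in the FRET deamination format with AID (1 uM, 4/3x), DJC20/DJC23 substrates (250 nM, 4x), 4 h at room temperature. NaOH stop, fluorescence at 560 ex/665 em.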
The target of assay [15] is Single-stranded DNA cytosine deaminase (Homo sapiens) (UniProt Q9GZX7). Description: Validation qHTS assay for inhibitors of Activation Induced Cytidine Deaminase (AID): AID signal (AID 1347429). In short, it runs like this: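 In this coupled qHTS, AID deaminates a FRET-labelled ssDNA substrate in the presence of UDG over 4 hr at room temperature. Compounds span up to 114 uM final.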
Single-stranded DNA cytosine deaminase (Homo sapiens), sequence (Q9GZX7 whole entry, looked up): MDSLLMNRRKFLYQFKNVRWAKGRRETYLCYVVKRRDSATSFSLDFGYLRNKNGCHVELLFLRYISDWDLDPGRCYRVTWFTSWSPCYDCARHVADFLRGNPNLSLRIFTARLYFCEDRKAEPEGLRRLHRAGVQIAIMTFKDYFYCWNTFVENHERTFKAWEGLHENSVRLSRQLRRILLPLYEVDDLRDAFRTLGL

Assay [16] concerns the target Calcium and integrin-binding protein 1 (Homo sapiens) (UniProt Q99828). In words: Validation qHTS for Identification of Calcium Integrin Binding protein 1 (CIB1) Competitor (AID 1508618). In short, it runs like this: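 CIB1-GST (1 uM final) incubated 15 min at room temperature with compounds (up to 114 uM), then FITC-labelled alphaIIb peptide (100 nM) added. FP read (Ex 480/Em 540) after 15 min, pH 7.4 buffer containing 5 mM CaCl2.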

Inconclusive results are not listed. Active and inactive are the calls of the source. Unless noted, calls follow the shape of the dose curve; as a rule, active = well fitted curve in the direction sought with a large enough effect; inconclusive = small, poorly fitted or top-dose-only effect, or another doubt; inactive = no such curve, though single readings can be large; an effect the other way counts as inactive or inconclusive.

Protein phosphatase 1D (Homo sapiens), sequence (O15297 whole entry, looked up): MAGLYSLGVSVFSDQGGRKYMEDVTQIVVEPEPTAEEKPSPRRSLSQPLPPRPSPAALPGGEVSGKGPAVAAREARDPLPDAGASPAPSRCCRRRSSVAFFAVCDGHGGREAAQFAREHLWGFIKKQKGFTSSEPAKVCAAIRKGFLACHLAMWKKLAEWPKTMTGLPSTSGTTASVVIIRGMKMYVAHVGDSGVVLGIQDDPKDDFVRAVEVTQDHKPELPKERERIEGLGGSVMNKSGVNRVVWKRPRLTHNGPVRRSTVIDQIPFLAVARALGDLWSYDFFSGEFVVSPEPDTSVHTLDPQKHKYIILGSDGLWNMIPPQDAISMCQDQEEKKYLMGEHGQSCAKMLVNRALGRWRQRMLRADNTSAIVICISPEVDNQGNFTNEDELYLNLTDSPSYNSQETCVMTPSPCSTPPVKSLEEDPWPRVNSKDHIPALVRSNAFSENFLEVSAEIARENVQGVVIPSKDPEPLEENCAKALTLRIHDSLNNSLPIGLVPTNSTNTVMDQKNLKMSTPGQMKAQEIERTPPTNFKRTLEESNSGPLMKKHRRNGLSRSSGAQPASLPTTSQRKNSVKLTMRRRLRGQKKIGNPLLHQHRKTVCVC
Calcium and integrin-binding protein 1 (Homo sapiens), sequence (Q99828 whole entry, looked up): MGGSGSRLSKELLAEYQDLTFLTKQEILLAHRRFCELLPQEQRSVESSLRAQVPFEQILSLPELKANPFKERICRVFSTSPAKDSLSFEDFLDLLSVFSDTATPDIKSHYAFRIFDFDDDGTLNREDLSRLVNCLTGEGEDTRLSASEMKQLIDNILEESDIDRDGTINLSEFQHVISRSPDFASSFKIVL

Take `CC(C)[N+](C)(CCC(C(N)=O)(c1ccccc1)c1ccccc1)C(C)C`: the Potency entry in assay [1], in assay [3], in assay [4], in [5], in [6] and in assay [8] was “inactive” in each case. The result in [2], in [7] and in assay [9] was inactive.
Take `CCCC[N+]1(C)[C@@H]2CC(OC(=O)[C@H](CO)c3ccccc3)C[C@H]1[C@@H]1O[C@@H]12` (stereo not given in full): the Potency result in assay [1], in assay [3], in assay [4], in assay [5], in assay [6] and in [8] was “inactive” in each case. Besides, the Potency result in assay [10] and in [11] was “inactive” each time. Moreover, the call in assay [2], in assay [7] and in assay [9] was inactive.
As for `Cc1c(Cl)c(=O)oc2cc(OP(=O)(OCCCl)OCCCl)ccc12`, the Potency entry in [1], in assay [3], in assay [4], in assay [5], in [6] and in assay [8] was “inactive” throughout. For the same molecule, the Potency result in assay [10] and in assay [11] was “inactive” in each case. The molecule was called inactive in assay [2].
In the case of `CCOC(=O)C1(c2ccccc2)CCN(CCc2ccc(N)cc2)CC1`, the Potency entry in assay [1], in [3], in assay [4], in [5], in assay [6] and in assay [8] was “inactive” each time. The molecule was called inactive in assay [2] and in assay [7]. The Potency in assay [12] is 1740 nM (active).
As for `CN(C)C(=S)SSC(=S)N(C)C`, the Potency entry in [1] and in [5] was “inactive” each time. Moreover, the result in [2] was inactive. Besides, the Potency was 708 nM (active) in [3], 891 nM (active) in [4], 891 nM (active) in assay [6] and 39800 nM (active) in [8].
On to `CC(Cc1ccccc1)NCc1ccccc1Cl` (stereo not given), for which the Potency entry in assay [1], in [3], in assay [4], in assay [5], in assay [6] and in assay [8] was “inactive” throughout. The molecule was classed as inactive in assay [2], in [7], in assay [13] and in [9]. In addition, the Potency in [12] was 155 nM (active).
In the case of `NC(=O)CN1CCCC1=O`, the Potency result in assay [1], in assay [4], in assay [5], in assay [6], in [8] and in [12] was “inactive” each time. Also, the molecule was called inactive in assay [2], in assay [14], in assay [15], in assay [7], in assay [16] and in [9].
`Nc1ccccc1C(=O)OCC(O)CO` (stereo not given): the Potency entry in [1], in assay [3], in [4], in [5], in assay [6] and in assay [8] was “inactive” throughout. The Potency entry in assay [12] is “inactive”. The result in assay [2] and in assay [7] was inactive.
`CC1=C2[C@H]3OC(=O)[C@@H](C)[C@@H]3CC[C@@]2(C)C=CC1=O`: the Potency result in assay [1], in assay [3], in [4], in [5], in [6] and in [8] was “inactive” throughout. Further, the Potency result in assay [12] is “inactive”. For the same molecule, the result in assay [2], in [7], in assay [13] and in assay [9] was inactive.
In the case of `CC#C[C@]1(O)CC[C@H]2[C@@H]3C[C@H](C)C4=CC(=O)CC[C@]4(C)[C@H]3CC[C@@]21C`, the Potency result in assay [1], in assay [4], in assay [6] and in [8] was “inactive” in each case. The outcome in assay [2] and in [7] was inactive. Also, in [3], the Potency was 20000 nM (active).
Turning to `O=C(O)Cc1ccccc1`, the Potency result in [1], in assay [3], in [4], in assay [5], in assay [6] and in assay [8] was “inactive” in each case. In addition, the molecule was called inactive in assay [2], in assay [7], in assay [13] and in assay [9].
